In PubChem BioAssay (EPA / NIEHS):
Calls of active or inactive are those of the source. How the source made its calls: active means hit-call score of the fitted dose curve at least 0.9, where 1 is the maximum; inactive means score below 0.9.

Test: CCTE_Shafer_MEA_acute_firing_rate_mean: CCTE's Neural Acute Assay for Mean Firing Rate, Shafer Lab (AID 2284009);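 further: analyzed for loss of signal so actives lower firing rate relative to DMSO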
How it was run: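 Rat primary cortical neurons on 48-well MEA plates, dosed at 0.03-40 uM on DIV 13 or 15; 40 min spontaneous activity recorded at 37 C before and after compound. Spike rate per electrode averaged per well, expressed as percent change from baseline.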

| SMILES | AC50 | outcome |
| --- | --- | --- |
| COc1ccc(OC(F)(F)F)cc1CN[C@H]1CCCN[C@H]1c1ccccc1 | 1.73 µM (active) |  |
| CN(C)CCCN1c2ccccc2Sc2ccc(Cl)cc21 |  | inactive |
| c1ccc2occc2c1 |  | inactive |
| O=C(N[C@@H](c1ccccc1)[C@@H]1CCCCN1)c1cccc(C(F)(F)F)c1Cl | 4.39 µM (active) |  |
| C/C=C/c1ccc(OC)cc1 |  | inactive |
| OCC(CO)n1cnc(-c2ccc(F)cc2)c1-c1ccnc(Oc2ccccc2)n1 |  | inactive |
| CC(C)COC(=O)CCCCC(=O)OCC(C)C |  | inactive |
| CCCCC(CC)COP(=O)(OCC(CC)CCCC)OCC(CC)CCCC (configuration not stated) |  | inactive |
| CN(C)C(=O)NC1(c2ccccc2)CCN(CCC[C@]2(c3ccc(Cl)c(Cl)c3)CCCN(C(=O)c3ccccc3)C2)CC1 |  | inactive |
| CC(N)=O |  | inactive |
| CCCC(=O)O |  | inactive |
| CC(C)NCC(O)c1ccc(O)c(O)c1 (configuration not stated) |  | inactive |
| O=C(O)CN(CC(=O)O)CC(=O)O |  | inactive |
| Oc1ccc(O)cc1 |  | inactive |
| CN(C)C(=O)NC1(c2ccccc2)CCN(CC[C@@]2(c3ccc(F)c(F)c3)CN(C(=O)c3ccccc3)CCO2)CC1 | 4.14 µM (active) |  |
| NC(=Nc1ccccc1)Nc1ccccc1 | 2.03 µM (active) |  |
| Cc1cc(Cc2ccc(N)c(C)c2)ccc1N | 14.9 µM (active) |  |
